Test results as given in PubChem BioAssay (NCI).
Compounds without any hit were thinned out: in the full panel of roughly 83,000, 20% have a hit.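 Treatment: one concentration, 48 hours, 96-well format. Scoring: percent growth, with anything below 10 considered active.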 Activity calls are given as the source filed them.

Tests used:
Assay in all cases: NCI-60 one-dose screen, 48 h (100 = growth as untreated, 0 = no growth, -100 = all killed)
Conditions in all cases: 10 µM unless noted
NCI-H23 lung = test system: NCI-H23 lung
NCI-H226 lung = test system: NCI-H226 lung
NCI-H322M lung = test system: NCI-H322M lung
HOP-62 NSCLC = test system: HOP-62 NSCLC
NCI-H460 lung = test system: NCI-H460 lung
HOP-92 NSCLC = test system: HOP-92 NSCLC
NCI-H522 lung = test system: NCI-H522 lung
A549/ATCC NSCLC = test system: A549/ATCC NSCLC
COLO 205 colon = test system: COLO 205 colon
786-0 renal = test system: 786-0 renal

Measured: growth

CCOC(=O)c1cc(C(=O)c2ccc(OC)c(OC)c2)n2ccc(/C=C/c3cc[n+](CC(=O)c4ccc(OC)c(OC)c4)cc3)cc12
inactive: NCI-H23 lung 93.5% | NCI-H226 lung 99.2% | NCI-H322M lung 99% | HOP-62 NSCLC 101% | NCI-H460 lung 98.6% | HOP-92 NSCLC 110% | NCI-H522 lung 85.5% | A549/ATCC NSCLC 95.9% | COLO 205 colon 114%

CC(C)N1C(=O)/C(=C2\SC(=S)N(C(C)C)C2=O)SC1=S
inactive: NCI-H23 lung 94% | NCI-H226 lung 101% | NCI-H322M lung 94% | HOP-62 NSCLC 95.5% | NCI-H460 lung 101% | HOP-92 NSCLC 72.3% | NCI-H522 lung 90.6% | A549/ATCC NSCLC 93.8% | COLO 205 colon 110%

CCOC(=O)c1cc(C(=O)c2ccc(OC)cc2)n2ccc(/C=C/c3cc[n+](CC(=O)c4ccc(OC)cc4)cc3)cc12
inactive: NCI-H23 lung 83.6% | NCI-H226 lung 90.7% | NCI-H322M lung 86.3% | HOP-62 NSCLC 81.1% | NCI-H460 lung 75.1% | HOP-92 NSCLC 50.1% | NCI-H522 lung 57.1% | A549/ATCC NSCLC 52.2% | COLO 205 colon 65.3%

CCOC(=O)c1cc(C(=O)c2cc(OC)cc(OC)c2)n2ccc3ccccc3c12
inactive: NCI-H23 lung 81.5% | NCI-H226 lung 91.8% | NCI-H322M lung 91.1% | HOP-62 NSCLC 70.7% | NCI-H460 lung 101% | HOP-92 NSCLC 111% | NCI-H522 lung 83.3% | A549/ATCC NSCLC 77.9% | COLO 205 colon 115%

CC(C)N1C(=O)S/C(=C2/SC(=O)N(C(C)C)C2=O)C1=O
inactive: NCI-H23 lung 93.8% | NCI-H226 lung 102% | NCI-H322M lung 93.4% | HOP-62 NSCLC 111% | NCI-H460 lung 102% | HOP-92 NSCLC 74.6% | NCI-H522 lung 89.9% | A549/ATCC NSCLC 101% | COLO 205 colon 112%

COc1ccc(CCn2cncc2-c2c[nH]c3ccccc23)cc1
inactive: NCI-H23 lung 82% | NCI-H226 lung 81.3% | NCI-H322M lung 92.8% | HOP-62 NSCLC 72.8% | NCI-H460 lung 92.5% | HOP-92 NSCLC 60.7% | NCI-H522 lung 83.7% | A549/ATCC NSCLC 99.2% | COLO 205 colon 96.9%

N#C/C(=C\c1ccccn1)c1nc2cc(Cl)ccc2s1
inactive: NCI-H23 lung 72.1% | NCI-H226 lung 67.9% | NCI-H322M lung 87.1% | HOP-62 NSCLC 63.5% | NCI-H460 lung 92% | HOP-92 NSCLC 55.8% | NCI-H522 lung 63.4% | A549/ATCC NSCLC 78.1% | COLO 205 colon 101%

CCOC(=O)c1cc(C#N)n2ccc3ccccc3c12
inactive: NCI-H23 lung 94.7% | NCI-H226 lung 97.5% | NCI-H322M lung 98.1% | HOP-62 NSCLC 105% | NCI-H460 lung 100% | HOP-92 NSCLC 93.5% | NCI-H522 lung 92.2% | A549/ATCC NSCLC 98.8% | COLO 205 colon 112%

N#C/C(=C\c1ccc(C(F)(F)F)cc1)c1cc2ccccc2[nH]1
inactive: NCI-H23 lung 98.1% | NCI-H226 lung 101% | NCI-H322M lung 100% | HOP-62 NSCLC 99.8% | NCI-H460 lung 97.7% | HOP-92 NSCLC 119% | NCI-H522 lung 84.5% | A549/ATCC NSCLC 100% | COLO 205 colon 113%

COc1ccc(C(=O)C2C(C#N)C(C#N)C3c4ccccc4C=CN23)cc1 (centres undefined)
inactive: NCI-H23 lung 83.3% | NCI-H226 lung 74.7% | NCI-H322M lung 89% | HOP-62 NSCLC 92.9% | NCI-H460 lung 97.7% | HOP-92 NSCLC 85.9% | NCI-H522 lung 71.9% | A549/ATCC NSCLC 87.2% | COLO 205 colon 107%

N#CC1C(C#N)C2c3ccccc3C=CN2C1C(=O)c1ccc(Br)cc1 (centres undefined)
inactive: NCI-H23 lung 91.4% | NCI-H226 lung 91.6% | NCI-H322M lung 96.8% | HOP-62 NSCLC 97.7% | NCI-H460 lung 87.7% | HOP-92 NSCLC 95.8% | NCI-H522 lung 88.7% | A549/ATCC NSCLC 83.6% | COLO 205 colon 107%

COc1ccc(OC)c(CCn2cncc2-c2c[nH]c3ccccc23)c1
inactive: NCI-H23 lung 55.6% | NCI-H226 lung 68.3% | NCI-H322M lung 82.8% | HOP-62 NSCLC 74.3% | NCI-H460 lung 92% | HOP-92 NSCLC 46.7% | NCI-H522 lung 71% | A549/ATCC NSCLC 90.8% | COLO 205 colon 90.1%

O=C(C[n+]1cccc2ccccc21)c1ccc(O)c(O)c1
inactive: NCI-H23 lung 78.5% | NCI-H226 lung 62.1% | NCI-H322M lung 93.5% | HOP-62 NSCLC 102% | NCI-H460 lung 92.6% | HOP-92 NSCLC 73.2% | NCI-H522 lung 20.9% | A549/ATCC NSCLC 84.4% | COLO 205 colon 56.4%

N#C/C(=C\c1ccc([N+](=O)[O-])s1)c1nc2cc(Br)ccc2s1
active: NCI-H23 lung -27.8% | NCI-H226 lung -75.9% | HOP-62 NSCLC -35.5% | NCI-H460 lung -26.9% | HOP-92 NSCLC -55.2% | NCI-H522 lung -45.4% | A549/ATCC NSCLC 5.93% | COLO 205 colon -74.8%
inactive: NCI-H322M lung 85.6%

Cc1nnc2c(Cc3ccccc3)nc3ccccc3n12
inactive: NCI-H23 lung 91.3% | NCI-H226 lung 84.9% | NCI-H322M lung 100% | HOP-62 NSCLC 108% | HOP-92 NSCLC 82.4% | NCI-H522 lung 107% | A549/ATCC NSCLC 97.9% | 786-0 renal 98.6%
